Data published in PubChem BioAssay AID504832 (National Center for Advancing Translational Sciences (NCATS), 2011).
Out of some 310,000 compounds screened, about 18,000 (5.8%) were called active. A call without a number means that no potency is given here. Inconclusive results (about 22%) are left out. Calls follow the shape of the dose curve; as a rule, active = well fitted inhibition curve with a large enough effect; inconclusive = small, poorly fitted or top-dose-only effect, or another doubt; inactive = no such curve, though single readings can be large or run the other way. The full list was thinned out, with actives kept by preference.

Test: Primary qHTS for delayed death inhibitors of the malarial parasite plastid, 48 hour incubation
Conditions: P. falciparum luciferase growth in erythrocytes; series mostly up to 28.7 µM
How it was run: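 First compound was added to culture medium, then infected red cells at 0.1% parasitemia and 2% hematocrit (final). After incubation at 37 C under 5% CO2, luciferase detection reagent was dispensed and light output recorded.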
Potency is read from the fitted curve at half-maximal effect.

SMILES | Potency
O=CN1CCN(C(=O)c2ccc(Br)o2)CC1 | inactive
CCC(CC)c1nnc(NC(=O)C2=COCCO2)s1 | inactive
COc1ccc(CNCCCO)cc1OC | inactive
Cn1c(=O)c(=O)n(C)c2cc(S(=O)(=O)CCC(=O)N3CCCCC3)ccc21 | inactive
CC(/C=C/c1ccccc1)=N\NC(=O)C1CC1(C)c1ccccc1 (centres undefined) | 11.7 µM (active)
Cc1ccc(-c2cc(C(F)(F)F)n3ncc(C(=O)N4CCCCC4c4cccnc4)c3n2)cc1 (centres undefined) | 1.65 µM (active)
O=C(Cn1c(=O)n(Cc2ccco2)c(=O)c2ccccc21)NCC1CCCO1 (centres undefined) | inactive
COc1ccc(CCNS(=O)(=O)c2cn(C)nc2C)cc1 | inactive
O=C(/C=C/c1ccco1)NC(=S)N1CCCCC1 | inactive
Cc1ccc(N(Cc2ccccc2O)C(=O)c2ccccc2F)cc1 | 9.28 µM (active)
COCCNC(=O)CSc1nc2sccc2c(=O)n1-c1ccccc1 | inactive
O=c1[nH]c(N2CCOCC2)nc2ccccc12 | inactive
Cc1ccc(S(=O)(=O)N2CCN(c3ccccc3)CC2)cc1C | inactive
COc1cccc(C(=O)Nc2cccnc2)c1OC | inactive
COc1cc(CNc2ncn[nH]2)ccc1OCc1ccccc1C | inactive
N#C/C=C/N1CCN(Cc2ccc3c(c2)OCO3)CC1 | inactive
COc1ccc(S(=O)(=O)N(C)CC(=O)NCCCN2CCOCC2)cc1Cl | inactive
CCOC(=O)C1CCN(C(=O)CN2C(=O)c3cccnc3Oc3ccc(C)cc32)CC1 | inactive
COCCNC(=S)N(Cc1cccnc1)Cc1ccc(OC)c(OC)c1 | inactive
Cc1ccc(N(Cc2cc(=O)[nH]c3ccccc23)C(=O)CCl)cc1 | 9.28 µM (active)
Nc1ccccc1SCc1cc([N+](=O)[O-])cc2c1OCOC2 | inactive
CCCn1nc(NC(=O)C(C)C)c2cc3cc(OC)ccc3nc21 | 11.7 µM (active)
COc1cccc(N(CC(=O)NC2CCCC2)C(=O)CCCC(=O)Nc2ccccn2)c1 | inactive
O=C(COc1ccc2ccc(=O)oc2c1)NCC(O)c1ccccc1 (centres undefined) | inactive
COCCNC(=O)c1ccc(N2CCC3(CC2)OCCO3)c([N+](=O)[O-])c1 | inactive
COc1ccc(C(=O)NC(C)Cn2nc(C)cc2C)cc1OC1CCN(C(C)=O)CC1 (centres undefined) | inactive
Cc1n[nH]c(=O)c2c1nnn2Cc1ccc(F)cc1 | inactive
CS(=O)(=O)N1CCc2cc(C(=O)Nc3ccccc3Br)ccc21 | inactive
O=C1c2cccc3cccc(c23)C(=O)N1CCCCCc1n[nH]c(=S)o1 | inactive
